Screening results deposited in PubChem BioAssay by several laboratories.
Most compounds without a hit are left out; they make up all but 3.1% or so of the library.
Beta apoptosis: blocks beta cell apoptosis | INS-1E cytokine-induced death, ATP luminescence, 48 h; percent of positive-control rescue, neutral wells zero | protection from apoptosis, % (no concentration beside the values) | 300,000 compounds, 0.8% hits;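 active = Every replicate reaches about 75%, or at least half do and their mean reaches it too, limit read from the data; inconclusive = At least half of replicates reach the limit but their mean does not; inactive = Under half of replicates reach the limit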;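 note: 0% = cytokine-treated negative control wells and 100% = positive control rescue; higher means more ATP so stronger rescue from cytokine killing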
SKKanGAS inh: inhibitors of SKKanGAS S. pyogenes growth in kanamycin (SK-promoter or general growth effect); BacTiter-Glo, 6 h; inhibition, % at 7.5 µM; 300,000 compounds, 1.3% hits;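 active = mean replicate score, as percent of positive control median, at least 50; inconclusive = mean below 50 but one replicate at or above 50; inactive = mean and every replicate below 50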;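 note: strain carries kanamycin resistance gene driven by streptokinase promoter and grows in 40 µg/ml kanamycin; loss of luminescence reflects streptokinase promoter inhibition or plain growth inhibition; 0% = median of DMSO wells and 100% = positive control at its reference dose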
CSC inhib: cancer stem cell inhibition. inhibition, % at 7.5 µM. cancer stem cell-like cells viability, luminescence. 300,000 compounds, 1.1% hits; in the data active = inhibition above about 75%; inconclusive = no clear call, values can overlap the other calls; tested in HMLE shEcad cells
PP5 inh: inhibitors of human protein phosphatase 5 (PP5) | P53041 | purified PP5c, OMFP substrate fluorescence | inhibition, % at 6.7 µM | 320,000 compounds, 0.18% hits | AID 1987;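 active = inhibition above the campaign's mean inhibition across all tested compounds plus 3 SD, cut at about 9.5% in these data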;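 note: 0% = DMSO only and 100% = 100 µM cantharidin control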
PP1 inh: blocks human PP1-alpha phosphatase, a PP5 counter-screen; P62136; AID 2235; purified PP1alpha, OMFP fluorescence; inhibition, % at 6.7 µM; 320,000 compounds, 0.9% hits;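 active = inhibition above the mean inhibition of all tested compounds plus 3 SD, computed separately for each screening campaign, cut at about 15% in these data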
Target sequence (P62136 whole entry, looked up): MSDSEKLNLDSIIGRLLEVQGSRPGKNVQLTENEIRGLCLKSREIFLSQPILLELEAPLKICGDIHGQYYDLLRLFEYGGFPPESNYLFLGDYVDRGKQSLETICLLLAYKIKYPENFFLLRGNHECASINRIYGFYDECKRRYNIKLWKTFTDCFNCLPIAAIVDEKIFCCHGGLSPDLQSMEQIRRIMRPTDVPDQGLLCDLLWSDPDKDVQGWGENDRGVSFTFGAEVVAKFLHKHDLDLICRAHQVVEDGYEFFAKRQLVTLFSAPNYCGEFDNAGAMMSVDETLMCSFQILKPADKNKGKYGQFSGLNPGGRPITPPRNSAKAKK
Active calls of the source: *; ? = inconclusive; / = no result shown.

SMILES | Beta apoptosis | SKKanGAS inh | CSC inhib | PP5 inh | PP1 inh
COc1ccc(C(=O)CSc2nnc(CN3CCCCC3)n2-c2ccc(Cl)cc2)cc1OC | -19 | -9 | 140* | 1 | 2
Cc1ccccc1NC(=O)COc1coc(CN2CCCc3ccccc32)cc1=O | -11 | -2 | -8 | 3 | 0
O=C(/C(=C\c1ccccc1)c1nc2ccccc2[nH]1)c1ccc(Cl)cc1 | 3 | 14 | 79* | 4 | 4
CCOC(=O)C(NC(=O)c1ccccc1Cl)(Nc1ccc(C)c(C)c1)C(F)(F)F (stereo not given) | -2 | 3 | -9 | -1 | -4
CNc1nc(N/N=C/c2cc3c(cc2[N+](=O)[O-])OCO3)nc(Nc2ccccc2)n1 | 98* | 0 | -4 | 0 | 8
O=C(N/N=C/c1cc([N+](=O)[O-])ccc1N1CCCCCC1)c1ccccn1 | 11 | 5 | / | 2 | 0
COc1ccc(C(=O)CN2C(=O)NC3(CCc4ccccc43)C2=O)cc1 (stereo not given) | 0 | 1 | -9 | 0 | 1
O=C(Nc1nc(=S)ss1)c1ccc(Cl)cc1Cl | 23 | 52* | / | 4 | -1
COc1cc(NC(=O)CSc2ncnc3sc4c(c23)CCCC4)c(C(=O)O)cc1OC | -7 | 55* | -11 | 1 | 1
O=C(c1cnn2c1NC(c1ccc(Br)cc1)CC2C(F)(F)F)N1CCN2CCCC2C1 (stereo not given) | 6 | 7 | 80* | 1 | 1
Cc1ccc(-n2cccc2C(=S)N=P(N(C)C)(N(C)C)N(C)C)cc1 | 102* | 7 | -3 | 1 | 0
CCOc1cccc(-c2c(C(=O)N/N=C(\C)c3cccnc3)nnn2-c2nonc2N)c1 | / | -1 | -5 | -1 | 0
Cc1ccc(C)c(N(CC(=O)N/N=C/c2ccc(-c3ccc([N+](=O)[O-])cc3)o2)S(=O)(=O)c2ccccc2)c1 | 6 | 23 | -2 | 2 | 3
Cc1cc2cc(CCNS(=O)(=O)c3ccc(F)cc3)c(=O)[nH]c2cc1C | -2 | -7 | 3 | 3 | 6
O=C(CCNS(=O)(=O)c1ccccc1)NNC(=O)COc1ccccc1F | -5 | / | -1 | / | /
COc1ccc(OC)c(NC(=O)NCCc2cccc(Cl)c2)c1 | -1 | 0 | -8 | 2 | -6
O=C(NCCc1cn2ccccc2n1)c1cc(COc2ccc3ncccc3c2)on1 | 104* | -9 | 4 | 0 | 1
COc1cccc(C(=O)NNC(=O)c2ccccc2)c1 | -4 | 9 | 6 | / | /
CCCn1c(=O)c(C(=O)Nc2ccccc2C(=O)OCC)c(O)c2ccccc21 | 2 | -23 | / | 1 | -2
Oc1ccc(CN2CCN(Cc3ccccc3)CC2)c2cccnc12 | 64 | 6 | 7 | 2 | 7
Cc1nn(-c2ccccc2)c(N)c1N=Nc1ccc(Cl)cc1 | -2 | -15 | 79* | 0 | 0
O=C(NNC(=S)NC(=O)c1ccccc1)c1ccc(O)cc1 | 11 | 74* | 8 | 1 | -2
CCOC(=O)Cc1c(C)nc2c(C#N)c[nH]n2c1=O | / | 1 | / | 0 | -3
O=C(c1cc(-c2ccccc2Cl)nc2ccccc12)N1CCN(c2ccccc2O)CC1 | 33 | 28 | 16 | -1 | 2
COc1cc(C(=O)NNC2=CC(=O)CC(C)(C)C2)cc(OC)c1OC | 1 | 2 | -12 | -2 | -4
SMILES | Beta apoptosis | SKKanGAS inh | CSC inhib | PP5 inh | PP1 inh
CCN1c2ccccc2N(C)C1(C)c1ccccc1 (stereo not given) | 106* | / | 43 | 5 | 2
CCn1c(CNC(=O)c2ccccc2F)cc2cc(C)ccc21 | -4 | 1 | -9 | / | /
O=C(COc1ccccc1-c1ccccc1)N/N=C/c1ccc2ccccc2c1 | 97* | 88* | 100* | 1 | 13
COC(CNC(=O)c1cccnc1)OC | -4 | -2 | -3 | -1 | -2
COc1ccc(-c2cc(C(=O)N/N=C(\C)c3ccco3)c3ccccc3n2)c(OC)c1 | -10 | 54* | -2 | 4 | 5
CCn1c(=O)c(C(=O)Nc2nc3ccccc3[nH]2)c(O)c2ccccc21 | 118* | 103* | 67 | 3 | 8
C=C[C@H](Cc1ccccc1)N(Cc1ccccc1)S(=O)(=O)N(Cc1ccccc1)[C@H](C=C)Cc1ccccc1 | 82* | / | 21 | / | /
O=C(Cc1cccc2ccccc12)NC(NC(=S)Nc1ccccc1Cl)C(Cl)(Cl)Cl (stereo not given) | 18 | -14 | 4 | 1 | 16*
CC(C)Oc1ccc(C(=O)NC2CCCCC2)cc1 | 5 | -3 | -8 | -1 | -2
Fc1cccc2sc(Nc3nnc(-c4ccccc4)o3)nc12 | 26 | 87* | 63 | -3 | -3
COc1cc(OC)nc(-n2ncc(Br)c(Br)c2=O)n1 | 99* | / | 107* | -1 | -2
Cc1c(C(=O)N2CCCCC2)c(S(=O)(=O)N2CCC(C)CC2)c(C)n1C | -1 | -1 | -2 | -1 | -1
Cn1cnc([N+](=O)[O-])c1Sc1ncnc2nc[nH]c12 | 3 | 47 | 85* | -1 | -6
CCOC(=O)c1c(C)[nH]c(C(=O)CSc2nnc(Nc3ccccc3F)s2)c1C | -1 | 17 | 10 | 3 | 17*
O=C(Nc1nnc(SCc2ccccc2Cl)s1)C1COc2ccccc2O1 (stereo not given) | 1 | 69* | 19 | 0 | 2
O=C(N/N=C/c1cnc(N2CCCCC2)s1)c1ccc(C(F)(F)F)cc1 | 104* | 39 | 20 | -3 | -1
Cc1nnsc1NC(=O)OCc1ccc(C(F)(F)F)cc1 | -1 | 2 | 38 | 2 | 17*
CC12CCC(c3c(C(=O)O)nn(-c4ccccc4)c31)C2(C)C (stereo not given) | -2 | 0 | 0 | 1 | 17*
O=C(NC1CCCCC1)c1cc(S(=O)(=O)N2CCOCC2)c(Cl)cc1Cl | -2 | 1 | 2 | -1 | -4
COc1ccc(C2/C(=C(/O)c3ccccc3)C(=O)C(=O)N2c2ccccn2)cc1 (stereo not given) | / | 2 | -3 | 0 | 1
COc1ccc(N2CCN(S(=O)(=O)CC34CCC(CC3=O)C4(C)C)CC2)cc1 (stereo not given) | -1 | 2 | -14 | 0 | -1
COc1ccc(-c2nnc(Nc3nc4c(OC)cccc4s3)o2)cc1 | 3 | 73* | 81* | 2 | 4
Clc1cccc(Nc2ncnc3c2cnn3-c2ccccc2)c1 | / | 64* | 56 | 6 | 5
Cc1nn(-c2ccccc2)c(C)c1/C=N/NC(=O)c1cc(-c2ccc(Cl)s2)[nH]n1 | -1 | 59* | 69 | 6 | -2
COc1cc(N/C(N)=N/c2nc(C)cc(C)n2)cc(OC)c1 | -1 | 2 | -2 | -5 | 2
N/C(=N\OC(=O)c1cccc(Cn2cc(C(F)(F)F)ccc2=O)c1)c1ccccc1 | 113* | -4 | 9 | 3 | -1
COc1ccc(/C=N/N2C(C)CCCC2C)cc1OC (stereo not given) | -8 | -1 | 3 | -1 | -5
